Compound activity from PubChem.
PAFAH2 inh: PAFAH2 (human) inhibition; Q99487; recombinant PAFAH2, FP-rhodamine activity probe, fluorescence polarization; inhibition, % at 3.39 µM; actives 0.99% (n = 340,000); AID 492956;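 active means inhibition above the mean over all tested compounds plus 3 SD, cut at about 30% in these data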;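 further: inhibitors block probe labeling of enzyme so polarization drops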
PP5 inh: blocks human protein phosphatase 5 activity | purified PP5c, OMFP substrate fluorescence | inhibition, % at 6.7 µM | actives 0.18% (n = 320,000);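 active means inhibition above the campaign's mean inhibition across all tested compounds plus 3 SD, cut at about 9.5% in these data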
pPAFAH FP inh: pPAFAH (human) enzyme inhibition; Q13093; recombinant pPAFAH, FP-rhodamine probe fluorescence polarization; inhibition, % at 3.39 µM; actives 1.5% (n = 330,000); AID 463082;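 active means inhibition above the mean inhibition across the screen plus 3 SD, cut at about 25% in these data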;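 further: inhibitors block binding of the rhodamine activity-based probe so polarization drops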
PAFAH1B3 inh: blocks human PAF acetylhydrolase 1B catalytic subunit 3. Q15102. recombinant PAFAH1B3, FP-rhodamine probe, fluorescence polarization. inhibition, % at 3.39 µM. actives 0.28% (n = 340,000). AID 492972;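 active means inhibition above the screen-wide average of all tested compounds plus 3 SD, cut at about 25% in these data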
Target sequence (Q15102 whole entry, looked up): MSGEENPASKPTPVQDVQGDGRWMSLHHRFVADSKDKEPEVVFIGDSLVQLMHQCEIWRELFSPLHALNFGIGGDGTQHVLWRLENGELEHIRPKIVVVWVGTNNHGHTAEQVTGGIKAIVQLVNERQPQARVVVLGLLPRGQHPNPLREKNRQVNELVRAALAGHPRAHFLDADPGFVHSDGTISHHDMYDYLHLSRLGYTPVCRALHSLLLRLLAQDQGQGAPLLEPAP
PAFAH1B2 inh: inhibitors of human PAFAH1B2; recombinant PAFAH1B2, FP-rhodamine activity probe, fluorescence polarization; inhibition, % at 3.39 µM; actives 1.2% (n = 340,000); AID 492953; P68402;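 active means inhibition above the mean of all tested compounds plus 3 SD, cut at about 24% in these data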
Target sequence (P68402 whole entry, looked up): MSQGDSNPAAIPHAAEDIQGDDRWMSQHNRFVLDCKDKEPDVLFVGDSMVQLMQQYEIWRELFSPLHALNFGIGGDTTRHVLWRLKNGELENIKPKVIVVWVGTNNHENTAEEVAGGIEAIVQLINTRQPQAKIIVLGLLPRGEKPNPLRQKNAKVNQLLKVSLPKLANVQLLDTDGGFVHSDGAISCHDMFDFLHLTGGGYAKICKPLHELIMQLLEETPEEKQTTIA
PP1 counter: PP1-alpha (human) inhibition in PP5 counter-screen; purified PP1alpha, OMFP fluorescence; P62136; AID 2235; inhibition, % at 6.7 µM; actives 0.9% (n = 320,000);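 active means inhibition above the mean inhibition of all tested compounds plus 3 SD, computed separately for each screening campaign, cut at about 15% in these data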
PAFAH2 FP conf: PAFAH2 (human) inhibition, confirmed; shares compounds with PAFAH2 inh; recombinant PAFAH2, FP-rhodamine activity probe, fluorescence polarization; inhibition, % at 3.39 µM; actives 65% (n = 2,300);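 active means mean inhibition over three repeats above a set limit taken from the earlier primary screen, cut at about 30% in these data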;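 further: inhibitor blocks binding of rhodamine activity probe so polarization falls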
A number is an active result; 0 = inactive; - = no result given. Most compounds without a hit are left out; they make up all but 3.4% or so of the library.

SMILES	PAFAH2 inh	PP5 inh	pPAFAH FP inh	PAFAH1B3 inh	PAFAH1B2 inh	PP1 counter	PAFAH2 FP conf
CCN1C(Nc2ccccc2)=NC[C@@H]1C	0	0	0	0	0	0	-
Cc1nn(-c2ccccc2)c(C)c1C(=O)OCC(=O)Nc1ccc2c(c1)OCO2	35	0	0	0	0	0	30
Cc1cnc(CNC(=O)CC2C(=O)NCCN2Cc2ccccc2C(F)(F)F)cn1 (stereo not drawn)	0	0	0	0	0	0	-
O=C(CN1CCCCCCC1)N/N=C/c1ccccc1F	0	0	0	0	0	0	-
CCNc1cc2n(c(=O)n1)CCc1cc(OC)c(OC)cc1-2	0	0	0	0	0	0	-
Cc1cccc(C(=O)OCC(=O)NC23CC4CC(CC(C4)C2)C3)c1O	59	-	0	0	0	-	46
COc1cccc(/C=N/n2c(N)c(S(=O)(=O)c3cccs3)c3nc4ccccc4nc32)c1OC	0	0	0	0	0	0	-
Cc1ccc(C(=O)OCC(=O)c2ccccc2)cc1	37	0	0	0	0	0	0
Cc1ccc(/C=C/C(=O)OCC(=O)NC(C)C)o1	35	0	0	0	0	0	0
CC(OC(=O)C1CSC2(C)CCC(=O)N12)C(=O)Nc1ccc(F)cc1 (stereo not drawn)	0	0	0	0	0	0	-
C=CCSc1nc(-c2ccccc2)c(C#N)c(=O)[nH]1	0	0	0	0	0	0	-
CC(=O)Nc1ccc(C(=O)OCC(=O)NCCC2=CCCCC2)cc1	66	-	-	0	0	-	61
COc1cc2nc(CCc3ccccc3)oc(=O)c2cc1OC	36	0	0	0	0	0	0
Oc1ccccc1/C=N/NC(=S)NC1CC2CCC1C2 (stereo not drawn)	60	0	0	0	0	0	0
O=C(COC(=O)c1ccco1)NCC1CCCCC1	80.3	-	-	0	0	-	60.2
Cc1ccc(S(=O)(=O)Nc2ccc(C(=O)Nc3ccncc3)cc2)cc1	0	0	0	0	0	0	-
O=C(COC(=O)c1ccc2c(c1)OCO2)Nc1ncc(Cl)cc1Cl	40	0	0	0	0	0	37
COc1cc2c(cc1OC)CN(C(=O)CCNC(=O)c1ccc(Br)cc1)CC2	0	-	-	0	0	-	-
CCN(CC)S(=O)(=O)c1ccc(N2CCOCC2)c(NC(=O)Cc2cccc3ccccc23)c1	60	0	0	0	0	0	45
Cc1nc(NC(=O)c2ccc(Br)o2)ccc1Br	0	-	-	0	0	-	-
O=C(COC(=O)c1ccc2ccccc2c1)Nc1ncc(C(F)(F)F)cc1Cl	0	0	0	0	0	0	-
CC12CCC(=O)N1C(C(=O)Nc1cccc(F)c1)CS2 (stereo not drawn)	0	0	0	0	0	0	-
CCCCn1c(N)c(N(CCOC)C(=O)c2ccc(-c3ccc([N+](=O)[O-])cc3)o2)c(=O)[nH]c1=O	0	0	0	0	0	0	-
COc1ccc(S(=O)(=O)N2CCOCC2)cc1NC(=O)CC(C)c1ccccc1 (stereo not drawn)	0	-	0	0	0	-	-
CC(=O)Nc1ccc(C(=O)OCC(=O)NC(=O)NC(C)(C)C)cc1	41	0	0	0	0	0	31
SMILES	PAFAH2 inh	PP5 inh	pPAFAH FP inh	PAFAH1B3 inh	PAFAH1B2 inh	PP1 counter	PAFAH2 FP conf
Cc1ncc(S(=O)(=O)c2ccc(Cl)cc2)c(-c2ccccc2)n1	0	0	0	0	0	0	-
Cc1ccc(CN2CCN(Cc3cnc(N(C)C)s3)CC2CCO)o1 (stereo not drawn)	0	0	0	0	0	0	-
O=C(COC(=O)/C=C/c1cccc(F)c1)Nc1cccc(S(=O)(=O)NC2=NCCCCC2)c1	39	-	0	0	0	-	0
COCCNC(=O)CSc1nnc(-c2ccccc2)c(-c2ccccc2)n1	0	0	0	0	0	0	-
Cc1c(NS(=O)(=O)c2cccc(C(=O)OCC(=O)c3ccc(Cl)cc3)c2)c(=O)n(-c2ccccc2)n1C	30	-	-	0	0	-	0
CC1CC1C(=O)OCC(=O)Nc1ncc(Cl)cc1Cl (stereo not drawn)	31	0	0	0	0	0	0
N/C(=N\OC(=O)c1cccs1)C1(c2ccc(Cl)cc2Cl)CC1	58	0	0	0	0	0	30
